This is a sample that favours compounds with a hit; in the whole collection about 8% have one here.
SARS PLP yeast – qHTS of Yeast-based Assay for SARS-CoV PLP; S. cerevisiae expressing SARS-CoV PLpro, growth rescue; Potency, µM (series often up to 32.9 µM), without a hit: at the top dose activity, positive = growth rescue, hits mostly activators; actives 0.19% (n = 330,000); AID 485353, 2010; calls by dose curve; also: potency is read from the fitted curve at half-maximal effect; 0% is about no effect; nearly all actives have a fitted effect of over 55% in size
Marburg entry inh – qHTS for inhibitors of binding or entry into cells for Marburg Virus. Marburg virus pseudotyped entry inhibition, cell reporter. Potency, µM (titrated, usually from 37.8 µM), inactives show top-dose activity change, negative = inhibition, hits mostly inhibitors. actives 1.8% (n = 300,000). AID 540276, 2011; calls by dose curve; tested in HEK293 cells; also: potency is read from the fitted curve at half-maximal effect; % is scaled to controls: 0 for no effect and ±100 for the full control effect
HCV inh – qHTS Assay for Inhibitors of Hepatitis C Virus (HCV); Huh7.5.1 HCVcc-Cre infection, luciferase reporter, 44 h; Potency, µM (titrated, usually from 41.8 µM), for inactives: top-dose activity change, negative = inhibition, usual class: inhibitors; actives 3.4% (n = 340,000); also: potency is read from the fitted curve at half-maximal effect; % is scaled to controls: 0 for no effect and ±100 for the full control effect
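Cells (1,000/well) were plated 4 h before compound, then infected with HCVcc-Cre virus (~0.5 moi). After 44 h further culture, infection was read as luciferase luminescence following a 15 min substrate incubation at room temperature.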
HCMV antiviral – qHTS Assay for inhibitors of the human cytomegalovirus (HCMV) | HFF cells, HCMV-luciferase reporter, 72 h; active compounds read low | activity change, negative = inhibition, % at 57.5 µM | actives 4.5% (n = 410,000); in the data active = activity change below about -60%; inconclusive = no clear call, values can overlap the other calls; inactive = above about -39%; also: % is scaled to controls: 0 for no effect and ±100 for the full control effect
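After 16 h attachment at 37C, HFF cells received test compound and HCMV-luciferase (1 PFU/cell); reporter luminescence read 72 h later, data normalized against buffer-only and known inhibitor Salinomycin.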
FMDV inh – High Throughput Screening for Foot and Mouth Disease Virus Antivirals. actives 1.2% (n = 410,000). Potency, µM (top dose mostly 57.9 µM), inactives show at the highest dose activity change, negative = inhibition, usual class: inhibitors. AID 1159524, 2015. FMDV antiviral cell-based qHTS; calls by dose curve; tested in HEK293T cells; also: read-out not given here; potency is read from the fitted curve at half-maximal effect; % is scaled to controls: 0 for no effect and ±100 for the full control effect; nearly all actives have a fitted effect of over 45% in size
LASV entry inh – qHTS for Inhibitors of binding or entry into cells for Lassa Virus; Lassa virus pseudotype entry inhibition, cell reporter; Potency, µM (doses to about 37.9 µM), without a hit: at the top dose activity change, negative = inhibition, usual class: inhibitors; actives 1.2% (n = 300,000); AID 540256, 2011; calls by dose curve; tested in HEK293 cells; also: potency is read from the fitted curve at half-maximal effect; % is scaled to controls: 0 for no effect and ±100 for the full control effect; nearly all actives have a fitted effect of over 50% in size
HCV confirm – qHTS Assay for Inhibitors of Hepatitis C Virus (HCV): Confirmation Assay for Cherry-picked Compounds; shares compounds with HCV inh; HCVcc-Cre infectious virus cell assay, luciferase, inhibition; Potency, µM (series often up to 41.8 µM), inactives show at the top dose activity, negative = inhibition, usual class: inhibitors; actives 78% (n = 640); also: potency is read from the fitted curve at half-maximal effect; nearly all actives have a fitted effect of over 80% in size
HCV host tox – qHTS Assay for Inhibitors of Hepatitis C Virus (HCV): Cytotoxicity Counterscreen for Cherry-picked Compounds. shares compounds with HCV inh. HCV host cell line cytotoxicity counterscreen. Potency, µM (highest dose often 41.8 µM), inactives show top-dose activity change, negative = cytotoxicity, most hits filed as inhibitors. actives 22% (n = 640). AID 720576, 2013;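 also: potency is read from the fitted curve at half-maximal effect; 44 h compound exposure; % is scaled to controls: 0 for no effect and ±100 for the full control effect; nearly all actives have a fitted effect of over 55% in size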
* hit, by the source's call; ? = inconclusive; · = no result given; [ ] = dose if it differs, or a comment. Unless noted, calls follow the shape of the dose curve; as a rule, active = well fitted curve in the direction sought with a large enough effect; inconclusive = small, poorly fitted or top-dose-only effect, or another doubt; inactive = no such curve, though single readings can be large; an effect the other way counts as inactive or inconclusive.

SMILES	SARS PLP yeast	Marburg entry inh	HCV inh	HCMV antiviral	FMDV inh	LASV entry inh	HCV confirm	HCV host tox
CC1=C[C@@H](c2ccccc2)n2nc(N3C(=O)[C@H]4CC=CC[C@@H]4C3=O)nc2N1	·	-4%	·	·	·	·	·	·
O=[N+]([O-])c1ccc2nc(-c3ccccc3)oc2c1	-6%	·	0%	38	100%	·	·	·
COc1ccccc1NC(=O)N[C@H]1CC[C@@]23CCCN2C(=O)CCC[C@H]3C1Cc1ccccc1 (some centres undefined)	·	·	·	-14	·	·	·	·
CCC(CO)Oc1cc(NC(=O)c2ccccc2)c2ncn(C(C)C)c2c1 (centres undefined)	0%	·	?	-1	-22%	·	·	·
Cc1ccc2c(c1)[C@H]1[C@H](CO2)[C@H](c2ccccc2)[C@]2(C)C(=O)N(Cc3ccc(F)cc3)CC(=O)N12	1%	·	?	21	?	·	?	24%
CC12CN3CC(C)(CN(C1)C3c1cc(Br)ccc1O)C2=O (centres undefined)	3%	-27%	3%	79	-21%	10%	·	·
COc1ccccc1NC(=O)c1ccc(NC(=O)c2cc3c(s2)CCC3)cc1	?	?	8.9µM*	-24	?	-25%	8.9µM*	17%
CCCCc1nn2c(=O)cc(COC(=O)c3ccc(NC(=O)CCc4ccccc4)cc3)nc2s1	·	·	·	19	2%	11%[46.1 µM]	·	·
Cc1ccc2c(c1)c1c3n2CC(=C2C(=O)OC(C)(C)OC2=O)NC3CCC1 (centres undefined)	-1%	-29%	5µM*	-24	·	-22%	28µM*	-34%
CCOc1cccc2sc(N(CCCN(C)C)C(=O)c3ccc(S(=O)(=O)N(C)Cc4ccccc4)cc3)nc12	-1%	?	5µM*	?	?	?	14µM*	-29%
Oc1ccc2ccccc2c1N=Nc1ccccc1F	-2%	·	?	0	19%	·	·	·
COc1cc(C(=O)O/N=C(\N)c2ccc([N+](=O)[O-])cc2)cc(OC)c1OC	0%	-4%	?	0	-24%	-23%	?	26%
COc1ccc(CNS(=O)(=O)c2cc(Br)cc3c2N(C(C)=O)C(C)C3)cc1 (centres undefined)	-2%	-19%[46.1 µM]	19%	-39	18%	-6%	·	·
Cc1cc(C[n+]2ccccc2)c2nsnc2c1	8%	10%	?	?	·	0%	3.5µM*	13µM*
CC(=O)C1=C(O)C(=O)N(c2ccc(Br)cn2)C1c1ccccc1[N+](=O)[O-] (centres undefined)	1%	0%[46.1 µM]	4%	97	-12%	?	·	·
CCn1c(Cl)c(C=O)s/c1=N\S(=O)(=O)c1ccccc1	-3%	·	3.2µM*	?	?	·	20µM*	11µM*
CC1CCCN(CC(O)COc2ccc(-c3ccccc3)cc2)C1 (centres undefined)	-1%	?	2.8µM*	-28	-24%	8%	16µM*	52%
COc1ccc(OCc2cc(C(=O)N(Cc3nccn3C)C(C)C)no2)c2ccccc12	-3%	·	?	93	24%	·	·	·
COc1ccc(Nc2ccc3c(c2)=NC2(CCCCC2)[N+]=3[O-])cc1	-23%	?	5µM*	-98*	?	?	18µM*	16µM*
COc1ccc(NC(=O)/C=C/c2cccc(Br)c2)cn1	-39%	?	?	39	-26%	?	·	·
Cc1cc(=O)oc2c3c(cc(OCC(=O)Nc4ccc(CCO)cc4)c12)OC(C)(C)CC3	8%	·	0.71µM*	4	-20%	·	22µM*	31%
O=C(NCCn1cc(SCc2ccc(Cl)cc2)c2ccccc21)c1cccs1	·	-4%[46.1 µM]	·	-22	-7%	?	·	·
Cc1cnc[nH]1	-2%	·	-61%	-22	-16%	·	9%	-7%
S=C(c1ccc(-c2ccc(Cl)c(Cl)c2)o1)N1CCOCC1	-14%	-22%	?	·	·	?	14µM*	-18%
COc1cc(/C=N/NC(=O)c2ccc(CN3C(=O)c4cccc5cccc3c45)cc2)cc(OC)c1O	-2%	·	?	-33	-25%	·	?	-9%
SMILES	SARS PLP yeast	Marburg entry inh	HCV inh	HCMV antiviral	FMDV inh	LASV entry inh	HCV confirm	HCV host tox
CC(=O)Nc1ncc(Cc2cccc(Cl)c2)s1	-6%	?	-17%	-33	0%	-17%[46.1 µM]	·	·
CC(=O)Nc1ccc(N/C(N)=N/c2nc(C)cc(C)n2)cc1	-2%	-19%[46.1 µM]	-7%	40	-24%	9%	·	·
CCC[n+]1c(C)sc2c3c(ccc21)CCCC3	-1%	?	7.1µM*	·	?	?	25µM*	30%
CC1(C)CC(=O)c2c(O)cc(OCC(=O)Nc3ccc(CCO)cc3)cc2O1	-7%	·	5µM*	-25	0%	·	14µM*	15%
Clc1ccc2c(NCc3ccccc3)ccnc2c1	-19%	?	5.6µM*	-74*	?	?	10µM*	?
CCc1nnc2c(Nc3cccc(F)c3)nc3ccc(C(=O)c4ccccc4)cc3n12	·	?	·	-5	-5%	?	·	·
CCCCCCCCCCn1c2c(c(=N)c3c1CCC3)CCC2	-43%	?	3.5µM*	-98*	18µM*	?	1.8µM*	2.2µM*
CC(Sc1cn(CCNC(=O)c2ccccc2F)c2ccccc12)c1ccccc1 (centres undefined)	·	?	·	-15	?	?	·	·
Cc1cc(/C=C(\C#N)C(=O)Nc2ccccc2)c(C)n1-c1ccc2c(c1)OCO2	-1%	?	?	-26	-7%	?	18µM*	-13%
C[C@@H](N)C(=O)NC[C@H]1CC[C@H](C(=O)N[C@@H](Cc2ccccc2)C(=O)O)CC1	1%	-2%[46.1 µM]	17%	43	19%	8%	·	·
CCOC(=O)Nc1ccc(NCc2ccc(F)cc2)nc1N	·	?	0.89µM*	-24	0%	?	-23%	16%
COC(=O)C(C(=O)OC)c1ccccc1CNS(=O)(=O)c1ccc(C)cc1	·	·	·	-13	4%	·	·	·
CCC(CO)Oc1cc(NC(=O)c2ccc(C)cc2)c2ncn(C(C)C)c2c1 (centres undefined)	-11%	·	?	-7	-10%	·	?	17%
O=C1CC(c2ccc(O)cc2)Oc2cc(O)cc(O)c21 (centres undefined)	1%	15%	-5%	28	-17%	0%	·	·

High-throughput results as filed in PubChem.
